Results: the supplement of paper PMC6555819

test system: LXRb:RXRa (NR concentration 270 nM, RXRa partner concentration 90 nM); assay: PBM binding z-score (relative to random genomic background probes); higher = stronger binding; sequences stand for … in GC…GCGATTGACAGCGTAGAATGAAGG
In short: (§1)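 Random background probes are the reference for binding z-scores. These scores derive from regression-normalized fluorescence on custom Agilent 4×180K protein-binding microarrays incubated 1 h with ligand-free nuclear receptor dimers. Binding was detected with antibodies against each partner (one per run).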

Sequence	PBM binding z-score
GCGACTGGGGCAAAGCGGGTTACCATAAGGTTGG	0.27
AGAATGAGGTTATACGTAGATCAGGAAAGAAAGT	1.76
ATATGTAGGTTAGCTGGGGCCATTCAGACTAGGC	0.901
TCTAGCAGGCCAGAGGGTCAATCAAGAGGTACGG	1.43
ACTTACGGGTCAACGAGGTGATAGCACGCGTATA	3.7
CCTACTGGGCCACGAAAGGTCATTGTTTCAGTGA	4.29
ATACCAAGGTGATCGTCAGGTCGTTGATACTAAC	0.454
CCGCCTAGGTCAGGGCCAGTATAGGAGGAACGTT	1.1
ATCTCTAGGTAACGTTCAGTGAAAGATCGATAGA	0.297
CATACAGGGTCAGGTAGGCCAGAGTAGGGACGGC	2.21
CATACAGGGTCAGCTAGGCCAGAGTAGGGACGGC	2.27
ATAACGAGGGCAATGAGTTGATAGCACGGGTGGC	0.00885
CTTACAGGGTCAGCTAGGCCAGAGTAGGGACGGC	2.04
TCTTGTAGATCAACAGGAGGTTACGAAAGATCGA	0.991
CCGCCTGGGGCAGAAAGGTTACCATACCATCCGG	0.678
ATGGAAAGGTCGACGAGGTGAGTATACACCGTTT	2.47
TCTTGTAGATCAATAGAGGTTACGAAAGTGCGCT	2.05
TCTATTAGTTGAAGGGCAACTGACGAGTCCGTTT	0.815

test system: LXRb homodimer (NR concentration 270 nM); assay: as above
In short: as §1

Sequence	PBM binding z-score
CGAACGAAGGCATGAGTTGATAGCAAATGCCGAT	-1.09
AGTCAAAGTTCAACTAGGTAACGTAAGATATGCT	1.72
CCTTCCGGGTCACGAGGTTATAGCACGACGAGCG	0.139
CCTACTGGGCCCAGGTCATTGATCAGTCAAAGCA	-0.506
CTACCAAGGTGAACAAGGTAGTTGATTACTATTC	-0.774
TCTATAAGTTGATTAGGGCAACCGAAACAGCGGA	-0.0997
CCTAGCAGGCCAATATGGGTCACTCAAGGCTTGA	-0.863
GCTCGGAGGCCAAGGTCAGAGCTTTGTCCGTAGA	-1.5
GCTATTAGATGAAAGGGCAACCGAATGATTCTCG	-0.27
CCCACTGGGCCATCAGGTCATTGATATCAACGTT	-0.17
ACAGACAGGTGATGAAGGAAACTCAGGCTATCAT	-0.211
ACTAGTTGGTCAGCTGAGGTCACGCACAATTCGG	0.387
ATCTCTAGGTAACAAGTTCAGTTAAAGAGAGGAC	0.936
CGTCAAAGTTCAACTAAGGTAACGTAAAGCACGC	1.99
CCTAGCAGGCCAGGGCCACTCAAGCATTTCGCTT	-1.61
CCTACTGGGCCATCAGGTCTTTGATATCAACGTT	-0.568
AGTCAAAGTTCATCTAGGTAACGTCAGATATGCT	1.91
ACTAGCAGGCCAAGGGTCACTCATGATTAGTCCG	-0.498
TCATATAGGTAAAGGTGAAAGTTGAACGATATGA	-0.399
TGAATGAGTTTAAAGATCAGGGAACGTGGCGTCG	0.209

Sequence	PBM binding z-score
CGTCCACGGTCAATGCTAGGTCAGTGAAAGCATT	-0.956
CAAACTCGGTCACCGGAAGGTCAAAGTCCGCATG	1.28
GCGACTGGGGCAAAGCGGGTTACCATAAGGTTGG	-0.709
AGAATGAGGTTATACGTAGATCAGGAAAGAAAGT	0.0606
ATATGTAGGTTAGCTGGGGCCATTCAGACTAGGC	0.197
TCTAGCAGGCCAGAGGGTCAATCAAGAGGTACGG	-1.31
ACTTACGGGTCAACGAGGTGATAGCACGCGTATA	0.296
CCTACTGGGCCACGAAAGGTCATTGTTTCAGTGA	0.43
ATACCAAGGTGATCGTCAGGTCGTTGATACTAAC	-0.244
CCGCCTAGGTCAGGGCCAGTATAGGAGGAACGTT	-0.93
ATCTCTAGGTAACGTTCAGTGAAAGATCGATAGA	0.462
CATACAGGGTCAGGTAGGCCAGAGTAGGGACGGC	0.723
CATACAGGGTCAGCTAGGCCAGAGTAGGGACGGC	0.142
ATAACGAGGGCAATGAGTTGATAGCACGGGTGGC	0.11
CTTACAGGGTCAGCTAGGCCAGAGTAGGGACGGC	-0.147
TCTTGTAGATCAACAGGAGGTTACGAAAGATCGA	-0.0897
CCGCCTGGGGCAGAAAGGTTACCATACCATCCGG	-1.32
ATGGAAAGGTCGACGAGGTGAGTATACACCGTTT	0.238
TCTTGTAGATCAATAGAGGTTACGAAAGTGCGCT	0.24
TCTATTAGTTGAAGGGCAACTGACGAGTCCGTTT	0.416
